# Experimental data reported in PubChem BioAssay (Tox21).
# Results filed as inconclusive are left out. Values without a mark were called inactive. Active and inactive are the calls of the source. Calls follow the shape of the dose curve; as a rule, active = well fitted cell-killing curve with a large enough effect in the repeat runs; inconclusive = weak or mixed curves; inactive = flat fitted curve, though single readings scatter.
# Assay: qHTS RealTime-Glo MT Cell Viability Assay in HepG2 cells - 16 hour (AID 1224885); also: nearly all actives have a fitted effect of over 50% in size
# Settings: RealTime-Glo luminescence; series mostly up to 76.8 µM
# Description: U.S. Tox21 Program National Center for Advancing Translational Sciences [NCATS] NIH Chemical Genomics Center [NCGC] U.S. Environmental Protection Agency [EPA] National Institutes of Environmental Health Sciences [NIEHS] National Toxicology Program [NTP] U.S. Food and Drug Administration [FDA] Tox21 Assay Overview: Measure of cell viability is critical in the cell-base assay. Analysis of cell viability is necessary for the characterization of cell responses to cytotoxic drugs and environmental stress. A RealTime-Glo MT Cell Viability Assay to monitor cell viability in real time of continues cell culture during 40 hours of compound treatment was used to screen Tox21 10K library compounds in HepG2 cells. The RealTime-Glo MT Cell Viability Assay is a nonlytic, homogeneous, bioluminescent method to measure cell viability in real time using a simple, plate-based method. The assay involves adding NanoLuc luciferase and a cell-permeant prosubstrate to cells in culture. Viable cells reduce the proprietary prosubstrate to generate a substrate for NanoLuc luciferase. This substrate diffuses from cells into the surrounding culture medium, where it is rapidly used by the NanoLuc Enzyme to produce a luminescent signal. The signal correlates with the number of viable cells, making the assay well suited for cytotoxicity studies.
# Tox21 Assay Protocol Summary: The mixture of HepG2 cell suspension and reagents were dispensed at 600cells/6 ul/well in 1536-well tissue culture treated black solid bottom plates using a Multidrop dispenser. After the assay plates were incubated at a 37 C/5% CO2 incubator for 5 hours, 23 nL of compounds dissolved in DMSO, positive and negative controls was transferred to the assay plate by a pintool work station. The plates were incubated at 37 C for 40 hours. The luminescence intensity were measured at 0h, 8h, 16h, 24h, 32h and 40h time points using ViewLux plate reader during compound treatment.
# % is scaled to controls: 0 for no effect and ±100 for the full control effect.
Compound,outcome,"activity change, negative = cytotoxic"
O=C(CCN1CCN(CCO)CC1)N1c2ccccc2Sc2ccc(C(F)(F)F)cc21,inactive,–
COC(=O)c1ccccc1C(=O)c1ccc(OCCN2CCCCC2)cc1,inactive,–
CC1(CO)CN(c2ccccc2)NC1=O (stereo not given),inactive,–
CC(C)(C)OC(=O)c1ccc(O)cc1,inactive,–
On1nnc2ccccc21,inactive,–
CC(C)CCCC(C)(C)O,inactive,–
CCC(C)NC(N)=O (stereo not given),inactive,–
COc1cc(NS(=O)(=O)c2ccc(N)cc2)nc(OC)n1,inactive,–
Cc1ccccc1C(=O)Nc1ccc(C(=O)N2CCCC(N(C)C)c3ccccc32)cc1 (stereo not given),inactive,–
CC1=CCC(C(C)C)=CC1,inactive,–
O=C(O)c1cc(Br)c(O)c(Br)c1,inactive,–
O=C(CCNNC(=O)c1ccncc1)NCc1ccccc1,inactive,–
Nc1ncnc(Nc2ccccc2)n1,inactive,–
CN(C)c1ccc(C=O)cc1,inactive,–
CC(=O)/C=C/C1C(C)=CCC(C)C1(C)C (stereo not given),inactive,–
Nc1ccc(S(=O)(=O)Nc2ccc(Cl)nn2)cc1,inactive,–
CCCCN,inactive,–
CNC(=O)[C@H]1O[C@@H](n2cnc3c(NCc4cc(Cl)ccc4OCc4cc(C)no4)ncnc32)[C@H](O)[C@@H]1N,inactive,–
C[Si](C)(C)C,inactive,–
COc1cc(C(=S)N2CCOCC2)cc(OC)c1OC,inactive,–

Compound,outcome,"activity change, negative = cytotoxic"
CC(C)N(c1ccccc1)C(C)C,inactive,–
Cc1cccc(OCC(O)CNC(C)(C)C)c1C (stereo not given),inactive,–
CCCCOC(=O)c1ccccc1,inactive,–
CC(=O)c1sc(C)nc1C,inactive,–
CCOC(=O)CC(=O)c1ccccc1,inactive,–
C=C(C)C1CCC(C)(O)CC1 (stereo not given),inactive,–
CC(C)c1ccc2cc(C(C)C)ccc2c1,inactive,–
N[C@@H](CCC(=O)Nc1ccc([N+](=O)[O-])cc1)C(=O)O,inactive,–
CC(C)C[C@H](NC(=O)CNC(=O)[C@H](Cc1ccc(O)cc1)NC(=O)[C@H](CO)NC(=O)[C@H](Cc1c[nH]c2ccccc12)NC(=O)[C@H](Cc1cnc[nH]1)NC(=O)[C@@H]1CCC(=O)N1)C(=O)N[C@@H](CCCN=C(N)N)C(=O)N1CCC[C@H]1C(=O)NCC(N)=O (stereo in doubt),inactive,–
CC(C)CC(C)CC(C)CC(C)COC(=O)c1ccccc1C(=O)OCC(C)CC(C)CC(C)CC(C)C (stereo not given),inactive,–
CCCCCCN,inactive,–
O=S(O)(O)=S,–,1% [at 6.97 µM]
Nc1ccc2cc(S(=O)(=O)O)cc(O)c2c1,inactive,–
Cc1[nH]cnc1-c1ccc(Cl)cc1,inactive,–
CCCCCOC(=O)CCC,inactive,–
O=C(Nc1ccc(Cl)c(Cl)c1)C1CC1,inactive,–
COc1ccc2c(c1OC)C(=O)O[C@@H]2[C@H]1c2c(cc3c(c2OC)OCO3)CCN1C,inactive,–
O=C(O)c1ccc(Cl)cc1Cl,inactive,–
CC(C(=O)O)c1ccc2c(c1)CC(=O)c1ccccc1S2 (stereo not given),inactive,–
CCOCCOC(=O)/C=C/c1ccc(OC)cc1,inactive,–
